In all, about 53,000 sequences went through this assay and about 3,700 (7%) were called active. Only a selection was taken, and actives are over-represented in it overall. A number with no mark means an inactive call.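 Rule for the calls: active = gene knockdowns whose robust z-score for IL-1 alpha signal is at least 2 or at most -2, so actives lie on both sides; inactive = the rest.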
Assay: Components of the Cytosolic LPS Sensing Pathway: Gene Identification via Genome-wide siRNA Screen;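 note: robust z of the log signal after scaling to non-targeting control siRNA wells of the plate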
Settings: RAW264.7 macrophages, IL-1a HTRF, actives lie on both sides, screened at 100 nM (by protocol), cells primed 5 h with Pam3CSK4 first
In short: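 Read-out: IL-1a HTRF on supernatant, divided by plate negative-control median ×100, log-transformed and converted to robust z-score. Cells were RAW264.7 given 100 nM siRNA, Pam3CSK4-primed 5 hours, then LipidA-transfected 24 hour.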

Q: Which z-score does the source give for GGCUGCAUGGUACAGAUCUTT against Olfr463 here?
A: -2.33 (active)

Q: Which z-score does the source give for GGAAUCAGGAAUGCUACUUTT against Tsr1 here?
A: 0.216

Q: Which z-score does the source give for CGAAUUAAUCUCACAGGAGTT against Vps53 here?
A: 0.44

Q: Which z-score does the source give for GGACAUUAAGAGUGGAAAGTT against Nucb1 here?
A: 0.777

Q: With GGAAAACAGCUUUGAUUGGTT against Tmem232 as the sequence, how does the z-score read?
A: 0.868

Q: With GGGAAUUUACUGCAGGAUATT against Itln1 as the sequence, how does the z-score read?
A: 2.72 (active)

Q: Which z-score does the source give for CGUAGUGUUCUGUGUUUAUTT against Mif here?
A: 1.36

Q: Which z-score does the source give for UAUUAAACUCUUGAGACCGTT against Oxa1l here?
A: -0.571

Q: For GCAGCAGUUGGCUAAAACATT against Bbof1, which z-score is on record?
A: -1.14

Q: Which z-score does the source give for GGCUAUGAUGAUUAUAAUGTT against Hnrnph1 here?
A: 0.724

Q: For GGUCUUCAGACCAGAAACATT against Hsd3b2, which z-score is on record?
A: -3.19 (active)

Q: For GGCUCAUUGGACAUAUAUGTT against Casp8ap2, which z-score is on record?
A: -1.77

Q: Which z-score does the source give for CGAAGUUCCUGGAAAAUAUTT against Tbc1d7 here?
A: -0.924

Q: With CGAAGUUACGAGCAUCCACTT against Crhr2 as the sequence, how does the z-score read?
A: 3.81 (active)

Q: Which z-score does the source give for CGAGCAAUGUUAAAAAUGATT against Slain2 here?
A: -0.993

Q: For GGAGGAAGCUCAUCUAUGATT against Rpl7, which z-score is on record?
A: 0.964

Q: For GGUCAGAAGUUAAUUUAUGTT against Rad23b, which z-score is on record?
A: -0.413

Q: Which z-score does the source give for GGCUGUCUUUGUUCCAGUATT against Tnfrsf10b here?
A: 0.218

Q: Which z-score does the source give for CCUGUAAGAACCUUGCCUATT against Sytl3 here?
A: 0.733

Q: With GUCUCAAGUGGACUGUGAGTT against Klk1b4 as the sequence, how does the z-score read?
A: -2.83 (active)

Q: Which z-score does the source give for CCCUUCUCUGAUUGUCUGATT against Lce3b here?
A: -0.452

Q: For GGAGAACACUUUAAUGCUGTT against Ovch2, which z-score is on record?
A: 0.00992

Q: For GCUACCUUCAGACAAGCACTT against Prss32, which z-score is on record?
A: -0.877

Q: For GGAAGAGAGAGACAAGGAUTT against Dap, which z-score is on record?
A: 1.38

Q: Which z-score does the source give for GGAUAACUCUUUCAAAGACTT against Lrit2 here?
A: 0.768

Q: With GGAGAAGAGAAUAGAAGAATT against Ren1 as the sequence, how does the z-score read?
A: -0.0528

Q: Which z-score does the source give for “GGUAUUAUCUGCAUGGGCATT against Mkrn3” here?
A: 0.273

Q: Which z-score does the source give for GGACUUUCUAAGGGUAAAATT against Luzp1 here?
A: -0.0646

Q: With CGUUAAUUGCCCUCAAAGATT against Spon1 as the sequence, how does the z-score read?
A: 1.03

Q: With GGAUGUUGUUUAUCGAGGATT against Med21 as the sequence, how does the z-score read?
A: -0.572

Q: Which z-score does the source give for CGCCAAUAUGGCCAUUGACTT against Ikzf2 here?
A: -0.304

Q: Which z-score does the source give for CCUGCAAUCAAAACAUCAATT against Vmn1r10 here?
A: 1.13

Q: With CGAAAUGAAAACUUCCUGGTT against Mab21l1 as the sequence, how does the z-score read?
A: 0.989

Q: With GGAGAAUAAAACUUCCAGATT against Urod as the sequence, how does the z-score read?
A: -0.436

Q: For GCUGAAGUUUACUAUAACATT against Marco, which z-score is on record?
A: 0.565

Q: With CGACUACCACACGUGGAAUTT against Hvcn1 as the sequence, how does the z-score read?
A: 1.36

Q: Which z-score does the source give for GGAAAGAUCUACGAGAUCUTT against Unc5a here?
A: 1.04

Q: For GUGACCUCAUCCAGAAAAUTT against Vmn1r190-ps, which z-score is on record?
A: -0.613

Q: With GGGAAAGAGUUUUACAAACTT against Ttc22 as the sequence, how does the z-score read?
A: 2.74 (active)

Q: For GCACAUGUGUUUAUACAUUTT against Sfxn3, which z-score is on record?
A: -0.556

Q: With GCCUGUAAGGAGAAUCAGCTT against Car4 as the sequence, how does the z-score read?
A: 0.684

Q: With AGAGCAAAAACUCGAGCACTT against Sox15 as the sequence, how does the z-score read?
A: -0.253

Q: With GCCCUCUUAUCUGAAUAAUTT against Stk17b as the sequence, how does the z-score read?
A: 2.19 (active)

Q: Which z-score does the source give for GGAUGUUUUAACUUGGAAATT against Sema5a here?
A: 2.25 (active)

Q: With GGAAGGAAGAAGACAAUAATT against Nudt16l1 as the sequence, how does the z-score read?
A: -0.438

Q: For GGAAACAGGUCUGUCCCAATT against Ankle1, which z-score is on record?
A: -2.22 (active)

Q: For GCAAUCUGUCCUUCUGUGATT against Olfr1133, which z-score is on record?
A: -0.818

Q: For GGAGCUGAGGAAUUGAUCCTT against Pudp, which z-score is on record?
A: -1.97

Q: Which z-score does the source give for CCCACUUGCUGAAAAUUGUTT against Ankib1 here?
A: -0.338

Q: With GGACUACAGUCAUUAUUCATT against Sycp2 as the sequence, how does the z-score read?
A: 3.25 (active)

Q: Which z-score does the source give for GCCGGAUGGCACAUUCGUATT against Cda here?
A: -0.281

Q: For GGCAGUGAUGUUUCUCUCGTT against Tmem198b, which z-score is on record?
A: 0.152

Q: Which z-score does the source give for CCAGCUCUCGAUUCCAUCATT against Fem1a here?
A: 0.615

Q: Which z-score does the source give for UGGCAAGAUUGAAACCAUATT against Hnrnpa3 here?
A: -1.61

Q: For GGAAAUUACUUUGAUACUCTT against Rfx3, which z-score is on record?
A: 1.5

Q: For GGUGUUUUUGUCCAGGUCATT against Kcnk3, which z-score is on record?
A: -0.618

Q: With GCAGUUCAUGUCCUGAAUATT against Olfr308 as the sequence, how does the z-score read?
A: -1.49

Q: With GGCAGCAGAGAACAAGAAATT against Serbp1 as the sequence, how does the z-score read?
A: -1.43

Q: For “GGACUUUCUUAACUACACUTT against Slc2a3”, which z-score is on record?
A: 0.865

Q: Which z-score does the source give for AGUCUUCACGUUUCAUUUATT against Olfr1195 here?
A: 0.32

Q: Which z-score does the source give for GAAUCAGCUGUUCUCUCACTT against Tm2d3 here?
A: 2.25 (active)

Q: For GCCCUCCAACCUCGAUAACTT against Shisa7, which z-score is on record?
A: 2.9 (active)

Q: With CCUUCUCUUUGCUCUAUGUTT against Olfr1284 as the sequence, how does the z-score read?
A: -0.647

Q: Which z-score does the source give for GCUAGUGUGAUACCAUUUATT against Nab1 here?
A: 1.63

Q: With CCCAAGAAUUGGAUUCCAGTT against Lta as the sequence, how does the z-score read?
A: -0.528

Q: Which z-score does the source give for GGGUCUUUAAACUGAAAGATT against Sh3pxd2a here?
A: 0.0777

Q: For CCAGUCAUCAUGCUACACGTT against Slc19a3, which z-score is on record?
A: 0.473

Q: For GGAAGAGAUUUCUAAACUUTT against Mcoln2, which z-score is on record?
A: -1.93

Q: With GCGAUAUUAACUAUGGAGATT against Gpr149 as the sequence, how does the z-score read?
A: -0.601

Q: Which z-score does the source give for GGUCCAGAUCCACCAGAUUTT against Banp here?
A: 1.11

Q: With GCUGACUUCACAUUUGGCUTT against Mms19 as the sequence, how does the z-score read?
A: -0.24

Q: With GCCCUUAGAGAGAAUUUAUTT against Lmo2 as the sequence, how does the z-score read?
A: 0.63

Q: Which z-score does the source give for GGUUCUCUGAUACCCACUCTT against Mgat4e here?
A: 0.44

Q: With GGAAGGUUGUAAGUUUAAATT against Krtap14 as the sequence, how does the z-score read?
A: 2.12 (active)

Q: Which z-score does the source give for GCCAUUAUAUAGUCCUACCTT against Klf1 here?
A: 0.719

Q: For GGGAUUGAGAUCCUCAUACTT against Olfr1179, which z-score is on record?
A: 0.125

Q: Which z-score does the source give for GCAUAUGGACUUUCUGUCATT against Iws1 here?
A: -0.157

Q: Which z-score does the source give for GCCUGCAUUGCAAAUGAAATT against Krtap13-1 here?
A: -0.257

Q: With CGAGGCUAACAAACUCAUATT against Guca2a as the sequence, how does the z-score read?
A: 0.883

Q: With GGGUCACAGAGGUUACCCATT against Col2a1 as the sequence, how does the z-score read?
A: 1.25

Q: With GGAAAUGUAGUGAAGGGUGTT against Ndfip2 as the sequence, how does the z-score read?
A: 2.03 (active)

Q: Which z-score does the source give for GGUGAUGAUGAUGGGCAACTT against Cdkn2a here?
A: 2.02 (active)

Q: Which z-score does the source give for GCAAAGGUUCUAGUUGAUATT against Cct2 here?
A: -0.585

Q: For GGACAAAACCUCAGUUGAUTT against Bves, which z-score is on record?
A: 1.05

Q: With GGAGAGAUGGUAUUGUUGGTT against Olfr1298 as the sequence, how does the z-score read?
A: -0.0094

Q: With GGGAAGAAGCUAAAGAAGATT against Wipf1 as the sequence, how does the z-score read?
A: 1.44

Q: With GCAUCAAAUAGUGGUACCUTT against Lsm14a as the sequence, how does the z-score read?
A: -0.209

Q: With GGACAAAAGGCAAUCUACATT against Mettl18 as the sequence, how does the z-score read?
A: 2.8 (active)

Q: Which z-score does the source give for GGACUUCAUGGCUAGUUUCTT against B4galt4 here?
A: -0.14

Q: With “GGUGAACUUGUGUCUCACUTT against Tango2” as the sequence, how does the z-score read?
A: 0.0582

Q: Which z-score does the source give for GGGACAAGUGACUGAAUUGTT against Dio3 here?
A: 0.408

Q: With “CGAGCUUAUCAUCAGCGACTT against Polr2f” as the sequence, how does the z-score read?
A: -2.74 (active)

Q: For GGACUACUUUAAGGAUUGGTT against Tfip11, which z-score is on record?
A: -2.97 (active)

Q: With CCACCAUUUAUAUUUGGUUTT against Slc35g1 as the sequence, how does the z-score read?
A: -0.298

Q: For GGACAAUUCCAUGCUUCCCTT against Il24, which z-score is on record?
A: -0.00641

Q: For CCGCCAUAGGCUCCUUCAATT against Acat3, which z-score is on record?
A: 0.915

Q: With GCCGACAACACAAAAUUAUTT against Vps26b as the sequence, how does the z-score read?
A: 0.4

Q: Which z-score does the source give for GGUUAGAAUAUGCAGAACATT against Arntl here?
A: -0.525

Q: Which z-score does the source give for GCAAAACCAAGUGAAUGUGTT against Plac1 here?
A: -0.774

Q: Which z-score does the source give for GGACCUUUCUCAACUACUATT against Edem2 here?
A: -0.706

Q: Which z-score does the source give for CGGACUUGUUUUUUAGUCUTT against Tnrc18 here?
A: 0.164

Q: Which z-score does the source give for GGAUCUAUUGAUGGUUCAUTT against Tprkb here?
A: -1.68

Q: For GGUACCAUAUGAGAGCUAATT against Tsr2, which z-score is on record?
A: 2.7 (active)

Q: For “CGGGUGAGUGGAAAAACCATT against Atg9b”, which z-score is on record?
A: -0.282

Q: With GGAACUUCUACAGUCCUCCTT against Parp16 as the sequence, how does the z-score read?
A: 0.193

Q: With GGAGAUGAAGUUAAAGCGATT against Slc26a6 as the sequence, how does the z-score read?
A: 0.619

Q: Which z-score does the source give for GGACUCCAACCACACUAUCTT against Rab4b here?
A: 0.847

From PubChem BioAssay AID1508600 (Functional Genomics Laboratory (NCATS/FGL), 2020)
